An excerpt weighted towards active compounds, which were near 7.9% of everything screened.
MCF10A rerep: A quantitative high throughput screen for small molecules that induce DNA re-replication in MCF 10a normal breast cells | actives 2.9% (n = 350,000) | AID 624296, 2012 | MCF 10A DNA re-replication, Hoechst nuclear intensity, 48 h | Potency, µM (series often up to 46.1 µM), without a hit: top-dose activity, positive = re-replication, actives largely listed as activators; also: % of control where 0% means no effect; nearly all actives have a fitted effect of over 50% in size
SW480 rerep: A quantitative high throughput screen for small molecules that induce DNA re-replication in SW480 colon adenocarcinoma cells. SW480 DNA re-replication, Hoechst DNA content imaging, 48 h. Potency, µM (top dose mostly 46.1 µM), for the others: top-dose re-replication activation, most hits filed as activators. actives 1.8% (n = 340,000); also: % of control where 0% means no effect; nearly all actives have a fitted effect of over 55% in size
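Readout is total intensity of Hoechst-stained nuclei, excited at 405 nm and collected at 500-530 nm. Compound treatment lasted 48 hr at 37 C in 5% CO2 before staining.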
HT1080-NT tox: qHTS for induction of synthetic lethality in tumor cells producing 2HG: qHTS for the HT-1080-NT fibrosarcoma cell line | HT-1080-NT fibrosarcoma viability, CellTiter-Glo ATP luminescence, 48 h | Potency, µM (top dose mostly 46.1 µM), without a hit: at the top dose activity, negative = less viability, actives largely listed as cytotoxic | actives 1.6% (n = 360,000) | AID 686970, 2013;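 also: NT is the 2HG producing partner of a matched IDH1 knockdown line; 0% = DMSO-treated cells and -100% = media-only wells without cells; nearly all actives have a fitted effect of over 55% in size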
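Luminescent CellTiter-Glo readout after 48 hours of compound exposure at 37 degrees C defined viability of HT-1080-NT cells. Activity was normalized to DMSO wells and cell-free media wells; concentration-response curves were fitted and assigned curve classes.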
KB-V1 cytotox: qHTS assay for MDR1-selective chemotherapeutics: Primary screen using the drug-selected MDR subline cells KB-V1; Potency, µM (top dose mostly 46.1 µM), usual class: cytotoxic; AID 1347076, 2019; actives 3.4% (n = 400,000); KB-V1 MDR cells viability, CellTiter-Glo, 72 h; also: % is scaled to controls: 0 for no effect and ±100 for the full control effect; nearly all actives have a fitted effect of over 60% in size
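KB-V1 MDR subline cells in DMEM (phenol-red free, 10% FBS) exposed to compounds in qHTS concentration series for 72 h at 37 degrees C. Viability read by CellTiter-Glo luminescence; concentration-effect curves fitted after normalization and correction.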
KB-3-1 cytotox: qHTS assay for MDR1-selective chemotherapeutics: Primary screen using the parental adenocarcinoma cell KB-3-1. actives 1.4% (n = 400,000). KB-3-1 viability, CellTiter-Glo ATP luminescence, 72 h. Potency, µM (top dose mostly 46.1 µM), actives largely listed as cytotoxic. AID 1347075, 2019; also: % is scaled to controls: 0 for no effect and ±100 for the full control effect; nearly all actives have a fitted effect of over 60% in size
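Luminescent ATP read-out (CellTiter-Glo) measures survival of drug-naive KB-3-1 cells after 72 h compound exposure at 37 °C. Titration series was screened from lowest to highest concentration, with DMSO vehicle plates as background controls.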
HT1080 IDH1KD tx: qHTS for induction of synthetic lethality in tumor cells producing 2HG: qHTS for the HT-1080-IDH1KD cell line; HT-1080 IDH1 knockdown viability, ATP luminescence, 48 h; Potency, µM (highest dose often 46.1 µM), for inactives: top-dose activity, negative = toxicity, most hits filed as cytotoxic; actives 2% (n = 360,000); AID 686971, 2013;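 also: 0% = DMSO wells and -100% = cell-free medium wells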
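IDH1KD HT-1080 cells, 750/well, RPMI + 5% FBS; compound pinned after 2 h settling; 48 h, 37 °C; CellTiter-Glo luminescence; % activity normalised to DMSO and no-cell wells; curves fitted, classed by r2 and efficacy.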
The depositor's hits bear a star; i = inactive; ? = inconclusive; / = no result given; [ ] = dose if it differs, or a comment. Calls follow the shape of the dose curve; as a rule, active = well fitted curve in the direction sought with a large enough effect; inconclusive = small, poorly fitted or top-dose-only effect, or another doubt; inactive = no such curve, though single readings can be large; an effect the other way counts as inactive or inconclusive. Potency is read from the fitted curve at half-maximal effect.

SMILES	MCF10A rerep	SW480 rerep	HT1080-NT tox	KB-V1 cytotox	KB-3-1 cytotox	HT1080 IDH1KD tx
Cc1cc(NC(=O)CCN2C(=O)C3C4CCC(C4)C3C2=O)c(C)cc1Br (centres undefined)	4%	-2%	-5%	15µM*	i	-2%
CSc1nn(Cc2cccc(Cl)c2)c(N(C(C)=O)C(C)=O)c1S(=O)(=O)c1ccccc1	/	/	/	i	i	/
CCn1c(SCc2cccc(Br)c2)nnc1-c1nonc1NC(C)=O	/	/	/	i	i	/
O=C(CSc1ccsc1[N+](=O)[O-])N1CCN(c2ccccc2)CC1	-1%	-6%	-3%	?	5.8µM*	3%
CCCCCCCCCn1ccc(=N)cc1	24%	2%	?	16µM*	0.52µM*	15µM*
O=C1C=C(Nc2cccc3cccnc23)c2ccccc2C1=O	3.7µM*	7.3µM*	?	5.8µM*	5.8µM*	2.1µM*
CC(C)NC(=O)C1(C)CCN1C(=O)c1ccc(F)c(Cl)c1 (centres undefined)	/	/	11%	i	i	6%
CCN(CC)CCN(C(=O)/C=C/c1cccs1)c1nc2ccc(OC)cc2s1	0%	-1%	1%	i	i	1%
CC(C)[C@@H]1CC[C@@H](C)C[C@H]1OC(=O)C[n+]1cc(-c2ccc(Cl)cc2)n2c1CCCCC2	?	?	6.5µM*	i	?	7.3µM*
CCOC(=O)CSc1nc(Nc2ccc3c(c2)OCO3)c2ccccc2n1	-4%	1%	1%	i	i	-2%
O=c1c2ccccc2[nH]c2ccc(O)cc12	-12%	23µM*	3%	i	i	-2%
CCNc1nc(N2CCCN(C)CC2)nc2cc(OC)c(OC)cc12	/	/	-25%	/	/	-23%
COc1cc(NC(=O)c2ccc(Br)cc2)c(OC)cc1NC(=O)c1ccccc1	?	-2%	-5%	i	i	0%
CC(=O)N1CCN(S(=O)(=O)c2cccc(C(=O)NC3CCCC(C)C3C)c2)CC1 (centres undefined)	/	/	-3%	i	i	-8%
COc1cc(-c2ccc(NC(=O)c3ccc(C)cc3)c(OC)c2)ccc1NC(=O)c1ccc(C)cc1	1.6µM*	2.6µM*	6%	i	i	7%
O=C(COC(=O)c1cc([N+](=O)[O-])ccc1NCCO)c1ccccc1	-1%	?	-7%	21µM*	?	1%
CC(=O)N1c2ccc(S(=O)(=O)N3CCC(C(=O)Nc4cccc(Cl)c4C)CC3)cc2CC1C (centres undefined)	/	/	/	i	?	/
Cc1cccc(-n2c(SCC(=O)NCc3ccco3)nnc2-c2ccco2)c1	-4%	-1%	0%	?	i	12%
CC(C)CNc1ncnc2nc[nH]c12	/	/	/	i	i	/
C[C@@H]1CN([C@H](C)CO)C(=O)c2cccc(NC(=O)NC3CCCCC3)c2O[C@@H]1CN(C)C(=O)Nc1ccc(C(F)(F)F)cc1	?	?	?	i	?	?
Cc1nn(Cc2cccc(F)c2)c(C)c1NC(=O)c1ccc(COc2ccccc2Cl)cc1	?	27%	2µM*	2.6µM*	i	?
Cc1ccnc(N2CCCC(C(=O)NCc3cccs3)C2)n1 (centres undefined)	?	-10%	0%	i	i	-7%
CCOC(=O)C(C(=O)OCC)c1cc(Br)c2noc3c2c1C(=O)c1ccccc1-3	?	?	9.2µM*	?	5.2µM*	12µM*
Cc1ccc(N(CC2CO2)S(=O)(=O)c2ccc(C)cc2)cc1 (centres undefined)	-26%	-4%	-4%	i	i	-19%
Cc1ccc2[nH]c(=O)c(CN(CC3CCCO3)C(=S)NCc3ccco3)cc2c1 (centres undefined)	7%	1%	0%	i	i	-3%
SMILES	MCF10A rerep	SW480 rerep	HT1080-NT tox	KB-V1 cytotox	KB-3-1 cytotox	HT1080 IDH1KD tx
O=C1N/C(=N/N=C/c2ccc(O)cc2)SC1Cc1ccccc1 (centres undefined)	1%	-47%	-12%	i	i	12%
CC1C(C#N)=C(N)OC2=C1C(=O)CC(C)(C)C2 (centres undefined)	-194%[0.0737 µM]	-1%	-1%	?	i	2%
CC[n+]1c(/C=C/Nc2ccccc2)oc2ccccc21	?	?	-24%	i	i	?
O=C(CCSc1nc2ccccc2s1)N/N=C/c1c(O)ccc2ccccc12	21µM*	6.5µM*	?	i	?	?
Cc1oc(-c2ccccc2F)nc1CS(=O)(=O)CC(=O)N1CCN(c2ccc(Cl)cc2)CC1	/	/	/	i	16µM*	/
Cc1scc(-c2n[nH]c(=S)n2C(C)c2ccccc2)c1C (centres undefined)	10µM*	13%	8%	?	?	3%
COc1ccccc1-n1c(SCC(=O)NC2CCS(=O)(=O)C2)nc2cc([N+](=O)[O-])ccc21 (centres undefined)	-1%	0%	2%	i	i	16%
COc1ccc2nc(NCc3ccccc3)[nH]c2c1	18µM*	15µM*	?	?	9.2µM*	?
Cc1oncc1-c1csc(-c2ccccc2Cl)n1	-4%	i[1.84 µM]	17%	13µM*	?	-2%
CC(C)c1ccc2oc(-c3ccc(N)cc3)nc2c1	10%	12%	?	21µM*	?	-27%
O=C(CCSc1nnc2scc(-c3ccccc3)n12)Nc1nc(-c2ccccc2)ns1	2%	-3%	13%	10µM*	i	13%
Cc1ccc(Nc2c(-c3ccccc3)nc3cnccn23)cc1	23µM*	17%	-7%	i	i	0%
c1ccc2nc3c(nc2c1)[nH]c1ccccc13	28%	12%	-4%	i	i	-28%
Cc1ccc(-n2nnc(C(=O)Nc3cc(F)ccc3F)c2C)cc1F	/	/	/	i	i	/
CCO/N=C/c1ccc(OC)c(Oc2nc(OC)cc(OC)n2)c1	?	-1%	-16%	i	i	-19%
CCOc1cc(/C=N/NC(=O)N/N=C/c2ccc(O)c(OCC)c2)ccc1O	?	?	1.8µM*	i	6.5µM*	2.6µM*
CCOc1ccc(NC(=S)N(Cc2ccc(N(C)C)cc2)Cc2ccco2)cc1	19%	10%	6%	15µM*	i	5%

High-throughput results deposited in PubChem by National Center for Advancing Translational Sciences (NCATS).
